# MCL1-BIM inh = inhibitors of MCL1 binding to BIM-BH3, primary screen, biochemical, fluorescence polarization | AID 2057, 2009 | hit rate 0.68% among 320,000 | Induced myeloid leukemia cell differentiation protein Mcl-1 (Homo sapiens), Q07820 | inhibition, % at 10.9 µM | GST-MCL1 / FITC-Bim-BH3 fluorescence polarization;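 active = inhibition above the mean inhibition of all tested compounds plus 3 SD, set per campaign, cut at about 40% in these data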;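 also: 0% = DMSO wells and 100% = unlabeled Bim-BH3 peptide control; higher means more loss of mP so more displacement of Bim peptide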
# Target sequence (Q07820 whole entry, looked up): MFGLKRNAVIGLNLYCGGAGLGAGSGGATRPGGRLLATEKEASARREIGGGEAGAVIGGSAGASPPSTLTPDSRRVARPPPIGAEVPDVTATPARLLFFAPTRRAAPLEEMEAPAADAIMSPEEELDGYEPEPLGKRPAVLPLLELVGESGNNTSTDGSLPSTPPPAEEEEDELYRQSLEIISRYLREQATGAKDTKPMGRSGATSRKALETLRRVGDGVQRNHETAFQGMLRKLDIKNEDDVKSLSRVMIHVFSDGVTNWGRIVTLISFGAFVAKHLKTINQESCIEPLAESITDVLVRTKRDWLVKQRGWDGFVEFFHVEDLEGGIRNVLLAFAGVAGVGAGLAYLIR
# TNF necrop inh = inhibitors of TNF-alpha triggered necroptosis, primary screen, cell-based, Jurkat FADD-/-, single concentration | hit rate 0.068% among 220,000 | Jurkat FADD-/- TNF necroptosis rescue, ATP luminescence, 24 h; 0 = TNF only, 100 = no-TNF cells | activation (protection from cell death), % at 10 µM;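 active = activation, meaning protection from cell death, of at least 50% relative to plate controls; inactive = activation below 50%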;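 also: necroptosis triggered by 40 ng/mL TNF-alpha added together with compound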
# Mcl1 Noxa PPI = Mcl-1/Noxa binding inhibitors, primary screen, biochemical, TR-FRET, 1536-well | Induced myeloid leukemia cell differentiation protein Mcl-1 (Homo sapiens), Q07820 | TR-FRET Mcl-1/Noxa peptide binding, 2 h | inhibition, % at 21.7 µM | hit rate 1.5% among 220,000;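 active = compounds that cut the protein-peptide binding signal by more than 50% relative to plate controls in a single-dose test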;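 also: His-tagged Mcl-1 with rhodamine Noxa BH3 peptide and terbium anti-His antibody; 0% = Mcl-1 plus Noxa peptide wells and 100% = peptide-only wells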
# zVAD death inh = inhibitors of zVAD-triggered necroptosis, primary screen, L929 cells. L929 zVAD necroptosis rescue, ATP luminescence, 24 h; with zVAD 60 µM. viability rescue, % at 10 µM. hit rate 0.38% among 220,000;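 active = activation, scaled between plate controls, above about 75%, limit read from the data; inactive = activation under that limit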;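 also: 0% = zVAD with DMSO and 100% = DMSO alone without zVAD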
# Mcl1-Bid inh = Mcl-1/Bid binding inhibitors, primary screen, biochemical, TR-FRET, 1536-well; TR-FRET Mcl-1/Bid-Dy647 peptide binding; Induced myeloid leukemia cell differentiation protein Mcl-1 (Homo sapiens), Q07820; hit rate 0.97% among 220,000; inhibition, % at 21.7 µM;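 active = compounds that cut the binding signal by more than half at the single screening dose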;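 also: His-tagged Mcl-1 with europium anti-His antibody binding Bid BH3 peptide; 0% = Mcl-1 plus peptide wells and 100% = peptide-only wells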
# Mcl-1 Bim block = inhibitors of Bim peptide binding to Mcl-1, primary screen, biochemical, bead-based flow cytometry, multiplex. AID 1009, 2008. Bim peptide-Mcl-1 binding. Induced myeloid leukemia cell differentiation protein Mcl-1 (Homo sapiens), Q07820. hit rate 0.1% among 190,000. inhibition, % at 10 µM; in the data active = inhibition above about 40%;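 also: 0% = no compound tracer wells and 100% = peptide blocker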
# The depositor's hits bear a star; . = not tested or not shown. This is a sample that favours compounds with a hit; in the whole collection about 2.4% have one here.
SMILES,MCL1-BIM inh,TNF necrop inh,Mcl1 Noxa PPI,zVAD death inh,Mcl1-Bid inh,Mcl-1 Bim block
CCOc1ccc(/C=C2/SC(=O)NC2=S)cc1,50*,-2,29,18,-15,-4
Cc1cccc(N2CCN(C(=S)Nc3ccc4nc(N5CCN(C)CC5)cc(C)c4c3)CC2)c1C,.,-15,48,-4,85*,-2
CC(=O)c1cccc(NC(=O)Nc2cc3sccc3n2C)c1,28,2,71*,2,-32,0
O=C(Nc1ccc(S(=O)(=O)Nc2ncccn2)cc1)c1cccc(S(=O)(=O)N2CCOCC2)c1,5,0,17,0,-6,.
Cc1cccc2c3nc4ccccc4nc3n(CCCN3C(=O)c4ccccc4C3=O)c12,.,-2,14,0,73*,3
Clc1ccccc1-c1nc2ccccc2[nH]1,2,-1,-7,2,77*,.
COc1ccc(-c2ccc(/C=C3/C(=N)N4C=CSC4=NC3=O)o2)c([N+](=O)[O-])c1,6,3,83*,1,75*,0
Cc1ccc(CC2SC(=O)NC2=O)cc1Cl (stereo not given),6,20,11,84*,23,-6
O=C(c1sccc1Cl)N1CCN(Cc2ccc3c(c2)OCO3)CC1,-8,4,4,1,-3,.
O=C(COC(=O)c1ccc(NS(=O)(=O)c2cccs2)cc1)Nc1nc2c(F)c(F)c(F)cc2s1,.,0,71*,1,29,0
COc1ccc(/C=C2\SC(N)=NC2=O)cc1Br,23,.,.,.,.,.
O=C(/C=C/c1ccc(NC(=O)c2ccccc2-c2ccccc2C(=O)O)cc1)c1ccccc1,-7,.,.,.,.,.
Cc1cc2c(c(=O)n1Cc1ccco1)C(c1cccnc1)C(C#N)=C(N)O2 (stereo not given),45*,-4,0,1,-89,0
CCOC(=O)C1CCN(C(=O)c2ccccc2CCc2ccccc2)CC1,-9,.,.,.,.,.
CC(=O)/C(=N\Nc1ccccc1Cl)Sc1cccc2cccnc12,2,0,11,0,-29,-3
Cc1cccc(Cn2c(C)nc3c(N)c(C)c(C)cc32)c1,7,-1,-12,0,91*,0
CCOC(=O)c1ccc2[nH]c3c(c2c1)CCCC3,-2,.,.,.,.,.
O=C(Cc1cccc2ccccc12)Nc1ccccc1,3,.,.,.,.,.
CCN(CC)C(=O)c1c(C)[nH]c(=S)c(C#N)c1-c1ccco1,8,0,59*,-1,-83,-1
CCOc1cc(CNc2ccc(N3CCCC3)cc2)cc(Cl)c1OC,25,-15,76*,.,6,-2
COC(=O)c1ccc(/C=C(\C#N)c2nc3ccccc3s2)cc1,-67,-1,59*,0,59*,0
COc1ccc(NC(=O)c2sc3nc(N4CCOCC4)c4c(c3c2N)CC(C)(C)OC4)c(OC)c1,-4,.,.,.,.,.
O=C(c1ccco1)N1CCN(C(=O)c2cc(-c3ccccc3)nc3ccccc23)CC1,-6,-1,8,0,-3,-2
N#Cc1ccc(CO/N=C/c2ccccc2)cc1,-4,1,-4,-1,89*,0
O=C1c2ccc3c4c(ccc(c24)C(=O)N1c1cccc(O)c1)C(=O)N(c1cccc(O)c1)C3=O,8,2,49,7,-50,.
SMILES,MCL1-BIM inh,TNF necrop inh,Mcl1 Noxa PPI,zVAD death inh,Mcl1-Bid inh,Mcl-1 Bim block
CN1CCc2c(OCC(=O)N3N=C(c4cccs4)CC3c3ccc(F)cc3)cccc2C1=O (stereo not given),5,-8,10,0,54*,-4
C(=N\N1CCN(Cc2cccc3ccccc23)CC1)/c1cccnc1,-6,-3,-9,1,58*,0
CN(C)c1ccc(NS(=O)(=O)c2cccc(Cl)c2)cc1,18,1,84*,1,-21,0
Cc1ccccc1CSc1nnc(NC(=O)Cc2cccs2)s1,-6,2,66*,1,20,-3
Cc1ccc(C(=O)C(C)OC(=O)CCN2C(=O)C3C4C=CC(C5CC45)C3C2=O)cc1 (stereo not given),-4,.,.,.,.,.
CCn1c(CSc2nc3ccccc3s2)nnc1SCC(=O)c1ccc(Cl)cc1,-6,-3,-1,-1,-10,-2
O=C1C(Cl)=C(N2CCCCC2)C(=O)C(Cl)=C1c1cnc(N2CCCCC2)s1,.,-20,109*,52,65*,62*
O=C1c2cccnc2C(Nc2ccc(Cl)cc2)N1Cc1cccs1 (stereo not given),10,0,5,0,3,0
COc1ccccc1NCCC(=O)OCC(=O)NCc1ccco1,20,-3,64*,0,-42,0
C=CCn1c(SCC(=O)O)nnc1-c1cccc(Cl)c1,-14,0,70*,0,-42,2
C=C1C(=O)O[C@@H]2C[C@@H](C)[C@@H]3C=CC(=O)[C@@]3(C)[C@@H](OC(C)=O)[C@H]12,-7,33,11,130*,-36,.
CC(=O)Nc1ccc(/C=C2/Sc3ccccc3C2=O)cc1,-1,-2,72*,1,-28,0
COc1cc(OC)c(N2CC(C(=O)NCCC3=CCCCC3)CC2=O)cc1Cl (stereo not given),5,.,.,.,.,.
CC1CN(C2CCN(S(=O)(=O)Cc3ccccc3)CC2)CC(C)O1 (stereo not given),-9,0,14,1,51*,0
O=C1CC2(CCN(C(=O)c3ccc(F)c(F)c3)CC2)Oc2ccccc21,-4,.,.,.,.,.
CCOC(=O)N1CCC(NS(=O)(=O)c2ccc(C#N)cc2)CC1,3,0,-15,0,-17,.
COC(=O)CCN1CCN(S(=O)(=O)c2ccccc2Br)CC1,-6,-1,2,1,26,-1
CCCn1c(COc2ccc(C(=O)O)cc2)nc2ccccc21,5,.,.,.,.,.
O=C(COC(=O)c1ccccc1O)Nc1ncc(Cl)cc1Cl,40*,-1,44,1,-73,0
O=C(OCC#CCSc1nc2ccccc2s1)c1ccco1,8,-2,66*,-1,-22,0
CCCNC(=O)C(Cc1cccc(C#N)c1)NC(=O)c1ccc(C#N)cc1 (stereo not given),2,.,.,.,.,.
